IDH1 R132H inh: human IDH1 R132H inhibition; AID 602179; IDH1-R132H enzyme, NADPH consumption, diaphorase/resazurin fluorescence; 390,000 tested, 0.093% active; O75874; Potency, µM (top dose mostly 76.6 µM), for the others: at the highest dose activity change, negative = inhibition, hits mostly inhibitors; note: potency is the fitted concentration of half-maximal effect; % is set by controls: 0 for no effect and ±100 for the full control effect; nearly all actives have a fitted effect of over 65% in size
Target sequence (O75874 whole entry R132H, stated change not applied): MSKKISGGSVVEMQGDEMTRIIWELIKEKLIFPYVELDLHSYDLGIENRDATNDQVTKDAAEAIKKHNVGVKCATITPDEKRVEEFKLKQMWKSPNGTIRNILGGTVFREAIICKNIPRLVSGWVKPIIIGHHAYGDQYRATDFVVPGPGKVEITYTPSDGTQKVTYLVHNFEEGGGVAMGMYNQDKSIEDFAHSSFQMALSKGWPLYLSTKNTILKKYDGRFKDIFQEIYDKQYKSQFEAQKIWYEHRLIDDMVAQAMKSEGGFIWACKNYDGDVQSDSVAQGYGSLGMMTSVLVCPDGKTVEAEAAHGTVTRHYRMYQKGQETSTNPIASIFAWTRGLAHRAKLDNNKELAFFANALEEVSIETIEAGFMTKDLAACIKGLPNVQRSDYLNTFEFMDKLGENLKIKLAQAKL
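IDH1-R132H (0.5 ug/mL dispensed) in pH 7.5 Tris buffer was preincubated 30 min with compound, then given a substrate mix of 0.016 mM NADPH and 2 mM alpha-KG for 80 min at room temperature; remaining NADPH was read by diaphorase/resazurin fluorescence.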
TrxR1 substrate: rat thioredoxin reductase 1 substrate activity | O89049 | purified TrxR1 substrate turnover, NADPH consumption readout | Potency, µM (highest dose often 114 µM), for the others: at the highest dose activity change, negative = substrate turnover | 390,000 tested, 0.01% active; note: potency is the fitted concentration of half-maximal effect; % is set by controls: 0 for no effect and ±100 for the full control effect; nearly all actives have a fitted effect of over 50% in size
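Rat TrxR1, dispensed at 90 nM, was prereduced with 400 uM NADPH (final) for 5 min at ~22 deg C, then incubated with compound 15 min before 400 uM selenite. A first-read NADPH fluorescence drop versus no-compound background flagged substrates.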
PLK1 PBD block: inhibitors of human PLK1 polo-box domain binding; P53350; AID 720504; 360,000 tested, 2.8% active; Plk1 PBD binding of FITC phosphopeptide, fluorescence polarization; Potency, µM, for inactives: max response, negative = inhibition, hits mostly inhibitors; note: potency is the fitted concentration of half-maximal effect; series mostly up to about 57 µM; % is set by controls: 0 for no effect and ±100 for the full control effect; nearly all actives have a fitted effect of over 65% in size
Sfp inh: blocks B. subtilis Sfp PPTase activity; Biochemical Sfp PPTase activity, qHTS; Potency, µM, inactives show largest response in the series, negative = inhibition, usual class: inhibitors; 310,000 tested, 3.5% active; AID 1490;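 note: the enzyme is Sfp with the accession as filed and its product quenches rhodamine fluorescence; potency is the fitted concentration of half-maximal effect; 0% = enzyme reaction without inhibitor and -100% = no enzyme wells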
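Fluorescence-quenching assay with 15 nM Sfp, 5 uM rhodamine-CoA and 12.5 uM BHQ-2-labelled ybbR peptide in pH 7.6 Hepes/MgCl2 buffer. Enzyme was pre-incubated with compound for 15 min at room temperature. Rate was taken from the 30-min fluorescence change (525/598 nm).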
VDR inhibitor: inhibitors of human vitamin D receptor | P11473 | 400,000 tested, 0.93% active | Potency, µM, for inactives: max response, negative = inhibition, usual class: inhibitors | VDR-SRC2-3 peptide fluorescence polarization, 2 h; note: potency is the fitted concentration of half-maximal effect; % is set by controls: 0 for no effect and ±100 for the full control effect
Target sequence (P11473 whole entry, looked up): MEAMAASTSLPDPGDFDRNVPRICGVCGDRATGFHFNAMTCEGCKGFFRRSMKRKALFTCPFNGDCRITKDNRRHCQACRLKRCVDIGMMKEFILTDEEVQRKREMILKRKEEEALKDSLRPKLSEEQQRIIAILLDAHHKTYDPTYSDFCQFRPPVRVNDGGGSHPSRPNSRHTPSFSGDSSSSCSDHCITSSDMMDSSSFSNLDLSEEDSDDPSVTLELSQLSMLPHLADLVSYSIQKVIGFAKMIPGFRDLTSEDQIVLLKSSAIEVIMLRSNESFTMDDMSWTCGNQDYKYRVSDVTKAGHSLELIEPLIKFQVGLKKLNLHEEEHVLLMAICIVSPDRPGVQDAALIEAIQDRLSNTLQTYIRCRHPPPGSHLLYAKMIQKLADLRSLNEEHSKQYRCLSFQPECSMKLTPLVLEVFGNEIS
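Inhibition of the VDR/SRC2-3 peptide interaction is quantified by fluorescence polarization. Compounds (23 nl, pintool) incubate with the reagents for 2 hours at ambient room temperature.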
TrxR1 inh-1: blocks rat thioredoxin reductase 1. AID 588453. Potency, µM (titrated, usually from 114 µM), for inactives: at the top dose activity change, negative = inhibition, hits mostly inhibitors. O89049. recombinant rTrxR1, NADPH fluorescence consumption, selenite substrate. 390,000 tested, 1% active; note: potency is the fitted concentration of half-maximal effect; % is set by controls: 0 for no effect and ±100 for the full control effect; nearly all actives have a fitted effect of over 65% in size
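Rat TrxR1 (90 nM in the dispensed reagent) was pre-reduced with 400 uM NADPH for 5 min at room temperature, then incubated with compound for 15 min. After 400 uM selenite was added, NADPH fluorescence (Ex 340/Em 450 nm) was followed for 8 min.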
VDR confirm: confirmation of human vitamin D receptor inhibitors | Potency, µM, hits mostly inhibitors | VDR-coactivator inhibition assay, qHTS confirmation | 840 tested, 89% active | AID 602199 | shares compounds with VDR inhibitor; note: potency is the fitted concentration of half-maximal effect
VDR FP fluor: confirmation of human VDR-coactivator binding inhibitors, fluorescein label | shares compounds with VDR inhibitor | VDR-coactivator binding, fluorescein fluorescence polarization | Potency, µM (doses to about 57.1 µM), for the others: at the top dose activity change, negative = inhibition, usual class: inhibitors | 840 tested, 48% active | AID 602200; note: potency is the fitted concentration of half-maximal effect
VDR bla: confirmation of human vitamin D receptor inhibitors in reporter cells. shares compounds with VDR inhibitor. VDR beta-lactamase reporter cells, FRET ratio; cells co-treated with VDR agonist LG190178. Potency, µM (highest dose often 46.1 µM), for inactives: at the highest dose activity change, negative = inhibition, usual class: inhibitors. 840 tested, 23% active. AID 602202; note: potency is the fitted concentration of half-maximal effect; % is set by controls: 0 for no effect and ±100 for the full control effect
VDR viability: counter-screen for vitamin D receptor inhibitors: cytotoxicity; shares compounds with VDR inhibitor; cytotoxicity counter-screen, cell viability, qHTS; Potency, µM (series often up to 48.3 µM), for the others: at the highest dose activity change, negative = cytotoxicity, most hits filed as cytotoxic; 840 tested, 18% active;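 note: potency is the fitted concentration of half-maximal effect; plate controls were DMSO for no effect and high-concentration cycloheximide for full effect; nearly all actives have a fitted effect of over 75% in size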
HepG2 viability: counter-screen for TRb-SRC2 inhibitors: HepG2 cytotoxicity. shares compounds with TrxR1 inh-1. HepG2 viability, ATP luminescence (CellTiter-Glo), 72 h. Potency, µM. 40 tested, 50% active. AID 2447; calls by dose curve
GR inh: inhibits human glutathione reductase in TrxR1 counterassay. 55 tested, under 10 active. shares compounds with TrxR1 inh-1. purified GR, DTNB reduction absorbance 405 nm kinetic. activity change, negative = inhibition, % at 57.1 µM
TrxR1 inh-2: blocks rat thioredoxin reductase 1 in hit validation | shares compounds with TrxR1 inh-1 | recombinant TrxR1, NADPH fluorescence consumption, selenite substrate | Potency, µM, most hits filed as inhibitors | 55 tested, 50% active | AID 652023
TrxR1 insulin: TrxR1 inhibitors: insulin reduction mechanism-of-action test. shares compounds with TrxR1 inh-1. 55 tested, 20% active. TrxR1 Trx-coupled insulin reduction, NADPH absorbance 340 nm. Potency, µM. AID 652037;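 active = compounds with a measured potency under 100 micromolar; inconclusive = filed, but no rule given; inactive = potency at or above that, or unmeasurable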
TrxR1 inh-3: rat thioredoxin reductase 1 inhibition, DTNB assay; shares compounds with TrxR1 inh-1; purified TrxR1, DTNB reduction, A412; Potency, µM; 55 tested, 90% active;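 active = a half-inhibiting concentration could be measured and was below 100 µM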
TbPYK inh: Trypanosoma brucei pyruvate kinase inhibition, cherry-pick confirmation. shares compounds with PLK1 PBD block. recombinant TbPYK, Kinase-Glo ATP luminescence. Potency, µM (doses to about 76.9 µM), for inactives: at the highest dose activity change, negative = inhibition, actives largely listed as inhibitors. 890 tested, 67% active; note: potency is the fitted concentration of half-maximal effect; % is set by controls: 0 for no effect and ±100 for the full control effect; nearly all actives have a fitted effect of over 70% in size
TbPYK orthogonal: orthogonal confirmation of Trypanosoma brucei pyruvate kinase inhibitors | shares compounds with PLK1 PBD block | recombinant TbPYK, ADP-Glo luminescence, 60 min | Potency, µM (highest dose often 76.9 µM), inactives show top-dose activity change, negative = inhibition, usual class: inhibitors | 890 tested, 62% active | AID 720584; note: potency is the fitted concentration of half-maximal effect; % is set by controls: 0 for no effect and ±100 for the full control effect; nearly all actives have a fitted effect of over 75% in size
Starred values were filed as active, the others as inactive; i = inactive; ? = inconclusive; / = no result given; [ ] = dose if it differs, or a comment. Hits are enriched below; roughly 5.2% of the tested compounds scored in any of these assays. Unless noted, calls come from the whole dose curve; as a rule, active = well fitted curve in the direction sought with a large enough effect; inconclusive = small, poorly fitted or top-dose-only effect, or another doubt; inactive = no such curve, though single readings can be large; an effect the other way counts as inactive or inconclusive.

SMILES | IDH1 R132H inh | TrxR1 substrate | PLK1 PBD block | Sfp inh | VDR inhibitor | TrxR1 inh-1 | GR inh | TrxR1 inh-2 | TrxR1 insulin | TrxR1 inh-3 | others
COc1ccccc1S(=O)(=O)N(C)C[C@@H]1OCc2cn(nn2)CCCC(=O)N([C@@H](C)CO)C[C@H]1C | 1% | / | -10% | / | / | / | / | / | / | /
CCc1nc(N2CCN(C(=O)c3ccco3)CC2)c2c3c(sc2n1)CCCC3 | -5% | 11%[57.1 µM] | -13% | -12% | -13% | ? | / | / | / | /
COc1cc(-c2cc(C(=O)NCc3ccco3)c3ccccc3n2)cc(OC)c1OC | -1% | 6%[0.0914 µM] | -14% | -14% | -3% | 28%[0.0914 µM] | / | / | / | /
Cc1cccc(N2CCN(c3cc(C)nc4nnnn34)CC2C)c1 (stereo not drawn) | 0% | -3% | -14% | -10% | -12% | 32µM* | 1 | ? | 84µM* | 0.11µM*
CCCCC(=O)Nc1cc(NC(=O)CC)ccc1Cl | 0% | 5% | -2% | 12% | -12% | 14% | / | / | / | /
O=C1ON=C(c2ccccc2)/C1=C/c1ccc(-c2ccccc2[N+](=O)[O-])o1 | ? | -6% | 0.95µM* | ? | 35µM* | ? | / | / | / | / | VDR confirm=7.5*;VDR FP fluor=?;VDR bla=16µM*;VDR viability=23µM*;TbPYK inh=32µM*;TbPYK orthogonal=?
Cc1cc2nc(Sc3c([N+](=O)[O-])nc(C)n3Cc3ccccc3)[nH]c2cc1C | 4% | -8% | -16% | 13% | -19% | 7.1µM* | -11 | 3* | 32µM* | 0.013µM*
CC(C)CN(C(=O)c1cccc(S(=O)(=O)N2CCN(c3ccc(F)cc3)CC2)c1)C1CCS(=O)(=O)C1 (stereo not drawn) | 9% | -9% | -3% | / | 10% | -6% | / | / | / | /
C[C@@]12CCc3occc3[C@H]1CC[C@@]13C[C@@H](CC[C@H]12)[C@@](O)(CO)C3 | / | / | / | 23% | 3% | / | / | / | / | /
Fc1ccc(C(c2ccc(F)cc2)N2CCN(CC=Cc3ccccc3)CC2)cc1 | / | / | / | / | -10% | / | / | / | / | /
Cc1ccccc1NS(=O)(=O)c1cc(C(=O)NCc2ccco2)ccc1C | -3% | 3% | -8% | 1% | 29% | -47%[57.1 µM] | / | / | / | /
CS(=O)(=O)c1ccc(C(=O)OCC(=O)N2CCCCC2)cc1[N+](=O)[O-] | / | / | / | / | / | / | / | / | / | / | HepG2 viability=21µM*
C[C@@]12C(=O)N(CC3CCCO3)CC(=O)N1[C@H]1c3ccccc3OC[C@@H]1[C@@H]2c1ccccc1 (stereo partly drawn) | -1% | 5%[57.1 µM] | -7% | / | -14% | 21%[57.1 µM] | / | / | / | /
CC(C)OC(=O)c1cn(-c2ccccc2)nc1-c1ccco1 | 0% | 8% | ? | 8.9µM* | 79µM* | 5µM* | -13 | ? | i | 2.5µM*
COc1ccc(N(C(=O)c2ccncc2)S(=O)(=O)c2cccc([N+](=O)[O-])c2)cc1 | -4% | -3% | ? | 7% | ? | 50µM* | -7 | 9.5* | i | 9.2µM*
COC(=O)c1ccc(C2c3c(oc4ccccc4c3=O)C(=O)N2CCCN2CCOCC2)cc1 (stereo not drawn) | 8% | 7%[57.1 µM] | ? | 25µM* | -28% | 10µM* | -8 | ? | i | 1.2µM*
COc1cc(OC)c(/C=C/c2cc3ccccc3c[n+]2C)c(OC)c1 | / | -15% | / | / | / | -23% | / | / | / | /
COC[C@H]1OC=C[C@@H](OC)[C@@H]1OC | / | / | / | 5% | 3% | / | / | / | / | /
Oc1cc2c(cc1CN1CCN(c3ncccn3)CC1)OCO2 | 13% | 0% | -29% | -6% | -9% | 25µM* | -16 | ? | i | i
COc1cc(C(c2nnnn2C2CCCC2)N2CCc3ccccc3C2)ccc1O (stereo not drawn) | -2% | 7%[57.1 µM] | 21µM* | 18µM* | -1% | 2µM* | -3 | 2.1* | i | 0.71µM*
O=[N+]([O-])c1ccc(Cl)c(S(=O)(=O)Nc2cccc(S(=O)(=O)NC3=NCCC3)c2)c1 | 1% | 3% | ? | / | 79µM* | 2.5µM* | 6 | 0.6* | i | 0.051µM*
COc1ccc2c(c1)c1c(c(=O)n(-c3cccc(C)c3)c(=O)n1CC(=O)N1CCCC1)n2C | -9% | 467% | / | / | 2% | 51% | / | / | / | /
O=C(O)c1ccccc1-c1ccccc1C(=O)Nc1ccc(F)cc1 | -1% | 11%[57.1 µM] | -10% | 12% | 1% | 16%[57.1 µM] | / | / | / | /
Cc1cccc(CS(=O)(=O)c2ncc(Cl)c(C(=O)NCc3ccc4c(c3)OCO4)n2)c1 | -3% | 20% | ? | -11% | ? | 5% | / | / | / | /
Cc1ccccc1NC(=S)NC(=O)CCc1ccccc1 | 3% | 2% | -9% | -14% | -2% | 13µM* | 1 | 3* | i | 36µM*

Bioassay records: PubChem BioAssay, National Center for Advancing Translational Sciences (NCATS)
